Consider six molecules from PubChem BioAssay.

SMILES strings stand for the structures. Records with an inconclusive call do not appear. The source made the active and inactive calls. Unless noted, no rule for the calls is given here.

Experiment [1] in a line: stimulators of insulin release from INS-1E, primary screen, cell-based, 5 mM glucose, NPC library (AID 1117329;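 active = compound raises insulin release from rat beta cells at 5 mM glucose, no numeric limit stated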). The following applies: rat INS-1E insulin secretion, at 10 µM, stronger effect = higher value.
A short description of experiment [2]: growth inhibition of GSK3B-pretreated HCT116 cells – cell-based, CellTiter-Glo, 0.2 to 20 µM (AID 1117336;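 active = compounds lowering colon cancer cell viability after pretreatment blocking the GSK3B kinase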). Conditions: HCT116 viability after GSK3B inhibitor, at 20 µM, stronger effect = higher value.
A short description of experiment [3]: inhibition of endothelial tube formation, primary screen, imaging, VEGF stimulated, CD31 staining, tube area, NPC library (AID 1117340;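 active = compound that reduces growth-factor-driven endothelial tube area in a mixed cell culture, no cutoff stated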). Conditions: VEGF-stimulated ADSC/ECFC co-culture, at 10 µM, stronger effect = higher value.
Experiment [4] can be described thus: glucagon-like peptide 1 release enhancers, primary assay, NCI-H716 cell line, NPC library (AID 1117341;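 active = compound raises GLP1 secretion from the human gut endocrine cells, with no numeric limit stated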). The following applies: NCI-H716 cells, at 10 µM, stronger effect = higher value.
Experiment [5] is described as follows: HCT116 colon cancer cell growth inhibition, primary screen, CellTiter-Glo luminescence, NPC library (AID 1117342;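 active = compounds that lower survival of HCT116 colon cancer cells in the luminescence readout, no numeric limit stated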). The following applies: at 20 µM (top of the series). On the technique in general: In ATP-based viability assays light output follows the ATP content of the culture.
A short description of experiment [6]: CellTiter-Glo luminescent readout of SW480 viability loss, NPC library primary (AID 1117343;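 active = compounds that lower viability of the colon cancer cells in the luminescence readout, with no numeric limit stated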). Conditions: CellTiter-Glo luminescence; at 20 µM (top of the series).
A short description of experiment [7]: decreased DLD-1 cellular survival, CellTiter-Glo luminescent readout, NPC compound collection, primary HTS (AID 1117346;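 active = compounds that lower survival of DLD-1 colon cancer cells in the luminescence readout, no cutoff given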). The following applies: DLD-1 viability, CellTiter-Glo luminescence; at 20 µM (top of the series).
Experiment [8] in a line: modulation of C. elegans fzo-1 (AID 1259413).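 Also: fzo-1 mutant C. elegans worms in liquid wells.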 The following applies: C. elegans fzo-1 modulator screen, mean read-out; stronger effect = higher value.
Experiment [9] in a line: differential killing of epithelial or mesenchymal cells, primary screen, imaging, PC-3E GFP, TEM4-18 mCherry, co-culture (AID 1345086;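 active = compounds killing one labelled cell type while sparing the other, by normalised counts and ratio limits, not self-fluorescent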;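 as to all read-outs here: cells exposed to compound for 72 h before imaging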;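 as to red/green cell ratio (normalised): normalised mesenchymal count divided by normalised epithelial count so high means epithelial killing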). The following applies: imaging cell counts, at 1 µM; for red/green cell ratio (normalised): actives lie on both sides, counts scaled to control wells, 1 = unselective.
A short description of experiment [10]: growth inhibition of DIPG glioma cells, dose response, cell-based, SU-DIPG-XVII, MIPE5.0, CellTiter-Glo, qHTS (AID 1347060; cut-off not given, nearly all actives have AC50 up to about 26 µM). Conditions: SU-DIPG-XVII viability, CellTiter-Glo ATP luminescence.
Experiment [11] is described as follows: growth inhibition of DIPG glioma cells, dose response, cell-based, JHH-DIPG-1, MIPE4.0, CellTiter-Glo, qHTS (AID 1347062; cut-off not given, nearly all actives have AC50 up to about 27 µM;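 as to AC50: cells exposed to compound for two days before readout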). Conditions: JHH-DIPG-1 viability, CellTiter-Glo ATP luminescence.
A short description of experiment [12]: growth inhibition of DIPG glioma cells, dose response, cell-based, SU-DIPG-XIII, MIPE5.0, CellTiter-Glo, qHTS (AID 1347064; cut-off not given, nearly all actives have AC50 up to about 23 µM). The following applies: SU-DIPG-XIII viability, CellTiter-Glo ATP luminescence.
Experiment [13] in a line: growth inhibition of DIPG glioma cells, dose response, cell-based, SU-DIPG-XIII, MIPE4.0, CellTiter-Glo, qHTS (AID 1347061; cut-off not given, nearly all actives have AC50 up to about 37 µM;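 also: cells exposed to compound for 48 hours before readout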). Conditions: SU-DIPG-XIII viability, CellTiter-Glo ATP luminescence.
A short description of experiment [14]: growth inhibition of DIPG glioma cells, dose response, cell-based, SU-DIPG-IV, MIPE4.0, CellTiter-Glo, qHTS (AID 1347063; cut-off not given, nearly all actives have AC50 up to about 30 µM;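 also: compound exposure lasted 48 hours before the viability readout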). The following applies: SU-DIPG-IV viability, CellTiter-Glo ATP luminescence.
Where [15] appears, read: measured here: epithelial PC-3E GFP cell survival.
[16] abbreviates: measured here: mesenchymal TEM4-18 mCherry cell survival.

For the molecule `N#Cc1ccc(C(c2ccc(C#N)cc2)n2cncn2)cc1`, in [1], the insulin secretion stimulation was 0.6% (inactive). For the same molecule, the viability decrease in [2] is -9.1% (inactive). Moreover, in [3], the tube area decrease was -17.6% (inactive). Moreover, the GLP1 secretion stimulation in [4] was -2.1% (inactive). For the same molecule, the inhibition of viability in experiment [5] was 9.8% (inactive). For the same molecule, the figures for the viability decrease (inhibition) in experiment [6] and in [7] were -2.1% (inactive) and -3.3% (inactive), respectively. Further, the mean signal in experiment [8] was 236 (inactive). The red/green cell ratio (normalised) in [9] is 1.05 (inactive). Also, the results for the normalised cell number in experiment [9] (setting [15]) and in [9] (setting [16]) were 1.21 and 1.28, respectively. Further, the outcome in [10], in experiment [11] and in experiment [12] was inactive.
Broadly, the AC50 is the concentration giving half of the maximal activity seen. Regarding `CCCc1nc(C)c2c(=O)[nH]c(-c3cc(S(=O)(=O)N4CCN(CC)CC4)ccc3OCC)nn12`, the insulin secretion stimulation in [1] was -0.4% (inactive). Also, the viability decrease in experiment [2] was -11.4% (inactive). In addition, the tube area decrease in experiment [3] is -2.1% (inactive). Also, the GLP1 secretion stimulation in experiment [4] is 0.1% (inactive). In [5], the inhibition of viability is 23.1% (inactive). The results for the viability decrease (inhibition) in [6] and in experiment [7] were 14.2% (inactive) and -13.5% (inactive), respectively. Besides, the mean signal in experiment [8] is 298 (inactive). For the same molecule, the red/green cell ratio (normalised) in experiment [9] was 0.94 (inactive). The normalised cell number was determined as 1.1 in experiment [9] (setting [15]) and 1.03 in [9] (setting [16]). For the same molecule, the molecule was called inactive in [10] and in [12]. Further, the AC50 is 13.2 µM (active) in experiment [13], 18.7 µM (active) in experiment [11] and 4.18 µM (active) in experiment [14].
On to `Nc1nnc(-c2cccc(Cl)c2Cl)c(N)n1`, for which, in experiment [1], the insulin secretion stimulation is -0.4% (inactive). The viability decrease in experiment [2] is -5.8% (inactive). Moreover, in [3], the tube area decrease was 9.4% (inactive). In addition, in experiment [4], the GLP1 secretion stimulation is -4.7% (inactive). Also, the inhibition of viability in experiment [5] is 9.7% (inactive). Moreover, the viability decrease (inhibition) in [6] was 29.2% (inactive); in experiment [7], -4.7% (inactive). In addition, in experiment [8], the mean signal was 281 (inactive). Further, the red/green cell ratio (normalised) in experiment [9] is 0.86 (inactive). Further, the normalised cell number stood at 1.05 in experiment [9] (setting [15]) and 0.91 in [9] (setting [16]). Further, the outcome in experiment [10], in experiment [13] and in [12] was inactive.
Turning to `COc1ccccc1OCC(O)CN1CCN(CC(=O)Nc2c(C)cccc2C)CC1` (stereo not given), the insulin secretion stimulation in experiment [1] is 0.8% (inactive). For the same molecule, in [2], the viability decrease is -14.5% (inactive). In addition, the tube area decrease in experiment [3] is 0.2% (inactive). Further, the GLP1 secretion stimulation in experiment [4] was 2.2% (inactive). The inhibition of viability in [5] is 9.23% (inactive). The viability decrease (inhibition) in experiment [6] was -16.2% (inactive); in [7], -14.6% (inactive). Moreover, the mean signal in experiment [8] is 263 (inactive). Moreover, the red/green cell ratio (normalised) in [9] is 0.78 (inactive). Moreover, the results for the normalised cell number in experiment [9] (setting [15]) and in experiment [9] (setting [16]) were 1.24 and 0.96, respectively. Moreover, the molecule was classed as inactive in experiment [10], in experiment [13], in experiment [11], in experiment [14] and in experiment [12].
For `O=C1CCc2ccc(OCCCCN3CCN(c4cccc(Cl)c4Cl)CC3)cc2N1`, the insulin secretion stimulation in experiment [1] is 3.7% (inactive). Further, the viability decrease in [2] was 95% (active). For the same molecule, the tube area decrease in experiment [3] was 3.8% (inactive). Also, the GLP1 secretion stimulation in experiment [4] is 10.2% (inactive). For the same molecule, in [5], the inhibition of viability was 99.4% (active). Also, the viability decrease (inhibition) in [6] was 112% (active); in experiment [7] it was 89.5% (active). In addition, the mean signal in experiment [8] was 231 (inactive). Moreover, the red/green cell ratio (normalised) in experiment [9] is 0.72 (inactive). In addition, the normalised cell number in experiment [9] (setting [15]) amounted to 1.31; in experiment [9] (setting [16]), 0.94. In addition, the result in experiment [13] and in experiment [11] was inactive.
For `COc1cc2nc(N3CCN(C(=O)C4COc5ccccc5O4)CC3)nc(N)c2cc1OC` (stereo not given), the insulin secretion stimulation in experiment [1] is -0.7% (inactive). In addition, in experiment [2], the viability decrease is 100% (active). In experiment [3], the tube area decrease was 85.3% (active). Also, the GLP1 secretion stimulation in [4] was 25.7% (active). Also, the inhibition of viability in experiment [5] is 101% (active). The viability decrease (inhibition) in experiment [6] is 142% (active); in [7], 103% (active). In [8], the mean signal was 219 (inactive). For the same molecule, the red/green cell ratio (normalised) in experiment [9] was 0.65 (inactive). Moreover, the values for the normalised cell number in experiment [9] (setting [15]) and in [9] (setting [16]) were 1.28 and 0.83, respectively. Also, the molecule was classed as inactive in experiment [13].
